Assay results published in PMC7862700, “An all-to-all approach to the identification of sequence-specific readers for epigenetic DNA modifications on cytosine”.

Assays:
Experiment in all cases: DAPPL (digital affinity profiling via proximity ligation, sequencing); 10 mM Tris-HCl pH 7.5, 50 mM NaCl, 1 mM DTT, 4% glycerol, room temperature, 30 min; GST-TFs on glutathione beads, 16-mer random dsDNA library, 0.1% formaldehyde crosslink after washing; high values mean tight binding
Details in all cases: protein: recombinant; tags: N-terminal GST; dsDNA, one strand shown
[1] = biological target: T1, FLI1 (Homo sapiens, UniProt Q01543 1-452)
T1 sequence: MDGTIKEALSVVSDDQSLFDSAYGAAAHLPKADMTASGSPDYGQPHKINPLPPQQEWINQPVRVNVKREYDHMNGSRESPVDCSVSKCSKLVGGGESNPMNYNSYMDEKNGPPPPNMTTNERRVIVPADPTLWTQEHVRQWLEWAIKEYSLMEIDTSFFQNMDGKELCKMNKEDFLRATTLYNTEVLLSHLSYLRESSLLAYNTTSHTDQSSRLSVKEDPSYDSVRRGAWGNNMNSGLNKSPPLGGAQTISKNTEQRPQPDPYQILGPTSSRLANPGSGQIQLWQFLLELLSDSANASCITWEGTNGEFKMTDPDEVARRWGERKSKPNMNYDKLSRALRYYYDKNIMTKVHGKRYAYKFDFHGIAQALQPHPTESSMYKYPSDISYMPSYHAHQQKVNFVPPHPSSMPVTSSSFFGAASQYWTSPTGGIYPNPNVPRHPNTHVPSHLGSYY
In short: (§1)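 Human transcription factors were made in yeast as GST fusions, captured on glutathione beads and barcoded with DNA. With a tag-only sample included, the pool was incubated with 200 nmole of a random double-stranded 16-mer DNA library in Tris/NaCl/DTT/glycerol buffer at room temperature for 30 min, then crosslinked with 0.1% formaldehyde after washing, ligated by proximity, amplified and sequenced. For binding signal, each hexamer's read frequency for a factor is divided by its frequency for the tag-only sample.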

[2] = biological target: T2, ELK1 (Homo sapiens, UniProt P19419 1-428)
T2 sequence: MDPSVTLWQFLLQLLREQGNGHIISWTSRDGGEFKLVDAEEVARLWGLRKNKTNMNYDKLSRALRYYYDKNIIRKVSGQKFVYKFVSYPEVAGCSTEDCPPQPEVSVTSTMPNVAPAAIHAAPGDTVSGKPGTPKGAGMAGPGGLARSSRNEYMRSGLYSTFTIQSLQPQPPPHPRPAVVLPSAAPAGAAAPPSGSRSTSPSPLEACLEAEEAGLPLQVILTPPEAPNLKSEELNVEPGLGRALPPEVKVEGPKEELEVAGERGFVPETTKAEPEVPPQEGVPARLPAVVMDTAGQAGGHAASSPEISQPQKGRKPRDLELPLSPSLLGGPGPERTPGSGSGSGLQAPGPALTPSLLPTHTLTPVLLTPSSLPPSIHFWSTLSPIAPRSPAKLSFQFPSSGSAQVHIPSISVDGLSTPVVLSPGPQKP
In short: as §1

[3] = biological target: T3, GABPA (Homo sapiens, UniProt Q06546 1-454)
T3 sequence: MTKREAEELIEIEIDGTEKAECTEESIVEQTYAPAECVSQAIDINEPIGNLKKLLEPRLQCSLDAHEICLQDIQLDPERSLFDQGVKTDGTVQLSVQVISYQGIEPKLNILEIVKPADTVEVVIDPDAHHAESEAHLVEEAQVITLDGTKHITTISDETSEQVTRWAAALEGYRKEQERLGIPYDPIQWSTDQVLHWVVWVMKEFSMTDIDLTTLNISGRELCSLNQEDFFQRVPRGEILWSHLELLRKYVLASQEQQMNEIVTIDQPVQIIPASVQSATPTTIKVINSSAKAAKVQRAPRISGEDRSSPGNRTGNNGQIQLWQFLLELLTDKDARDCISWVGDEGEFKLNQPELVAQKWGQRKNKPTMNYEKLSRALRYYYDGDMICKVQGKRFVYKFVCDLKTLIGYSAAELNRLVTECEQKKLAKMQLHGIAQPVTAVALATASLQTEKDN
In short: as §1

[4] = biological target: T4, ERG (Homo sapiens, UniProt P11308 1-479)
T4 sequence: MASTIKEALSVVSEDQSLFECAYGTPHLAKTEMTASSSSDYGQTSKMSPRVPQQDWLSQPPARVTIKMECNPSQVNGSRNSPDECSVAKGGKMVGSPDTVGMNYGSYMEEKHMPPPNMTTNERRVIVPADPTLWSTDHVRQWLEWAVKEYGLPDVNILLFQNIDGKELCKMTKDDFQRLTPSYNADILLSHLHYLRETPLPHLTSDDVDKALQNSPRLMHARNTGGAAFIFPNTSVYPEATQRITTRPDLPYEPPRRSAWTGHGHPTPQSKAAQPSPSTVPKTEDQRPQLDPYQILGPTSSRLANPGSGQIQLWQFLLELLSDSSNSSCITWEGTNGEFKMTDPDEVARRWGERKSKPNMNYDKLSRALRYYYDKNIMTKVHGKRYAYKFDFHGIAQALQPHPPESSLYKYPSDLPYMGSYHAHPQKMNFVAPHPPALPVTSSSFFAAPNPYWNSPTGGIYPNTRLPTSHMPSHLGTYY
In short: as §1

[5] = biological target: ELF1 (Homo sapiens, UniProt P32519 1-619)
Chain of ELF1 (P32519 whole entry): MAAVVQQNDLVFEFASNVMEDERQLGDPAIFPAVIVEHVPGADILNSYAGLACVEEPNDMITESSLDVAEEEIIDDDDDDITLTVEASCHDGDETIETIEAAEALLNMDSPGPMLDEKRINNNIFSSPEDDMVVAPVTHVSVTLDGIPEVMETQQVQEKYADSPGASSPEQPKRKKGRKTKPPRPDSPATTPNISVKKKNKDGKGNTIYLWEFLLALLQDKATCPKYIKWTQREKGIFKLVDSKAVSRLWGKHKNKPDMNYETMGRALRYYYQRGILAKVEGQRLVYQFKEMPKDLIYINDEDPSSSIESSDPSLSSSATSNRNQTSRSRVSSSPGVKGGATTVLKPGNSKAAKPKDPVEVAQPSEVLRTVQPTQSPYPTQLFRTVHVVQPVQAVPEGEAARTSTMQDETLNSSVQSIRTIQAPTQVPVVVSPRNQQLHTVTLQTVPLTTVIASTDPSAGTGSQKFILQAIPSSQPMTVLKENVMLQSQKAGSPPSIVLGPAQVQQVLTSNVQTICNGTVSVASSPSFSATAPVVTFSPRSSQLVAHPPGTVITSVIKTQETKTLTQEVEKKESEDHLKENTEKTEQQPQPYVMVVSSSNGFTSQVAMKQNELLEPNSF
In short: as §1

[6] = biological target: T5, EHF (Homo sapiens, UniProt Q9NZC4 1-300)
T5 sequence: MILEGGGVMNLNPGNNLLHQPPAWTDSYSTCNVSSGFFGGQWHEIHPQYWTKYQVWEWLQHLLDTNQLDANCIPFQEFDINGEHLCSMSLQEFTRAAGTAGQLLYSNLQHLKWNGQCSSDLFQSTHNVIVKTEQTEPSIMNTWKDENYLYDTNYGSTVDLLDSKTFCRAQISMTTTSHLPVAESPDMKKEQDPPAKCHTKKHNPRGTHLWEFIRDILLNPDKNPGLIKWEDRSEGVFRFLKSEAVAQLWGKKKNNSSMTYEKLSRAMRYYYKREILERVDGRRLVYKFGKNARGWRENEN
In short: as §1

[7] = biological target: SPI1 (Homo sapiens, UniProt P17947 1-270)
In short: as §1

[8] = biological target: SPIB (Homo sapiens, UniProt Q01892 1-262)
Chain of SPIB (Q01892 whole entry): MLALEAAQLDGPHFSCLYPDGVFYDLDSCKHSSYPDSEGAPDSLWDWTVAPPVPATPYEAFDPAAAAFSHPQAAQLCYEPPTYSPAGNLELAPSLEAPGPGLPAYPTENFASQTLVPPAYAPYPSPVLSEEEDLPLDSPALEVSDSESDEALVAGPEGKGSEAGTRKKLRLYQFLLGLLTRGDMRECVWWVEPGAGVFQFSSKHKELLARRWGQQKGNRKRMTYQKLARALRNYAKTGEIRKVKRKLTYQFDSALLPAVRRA
In short: as §1

[9] = biological target: T6, ELK3 (Homo sapiens, UniProt P41970 1-407)
T6 sequence: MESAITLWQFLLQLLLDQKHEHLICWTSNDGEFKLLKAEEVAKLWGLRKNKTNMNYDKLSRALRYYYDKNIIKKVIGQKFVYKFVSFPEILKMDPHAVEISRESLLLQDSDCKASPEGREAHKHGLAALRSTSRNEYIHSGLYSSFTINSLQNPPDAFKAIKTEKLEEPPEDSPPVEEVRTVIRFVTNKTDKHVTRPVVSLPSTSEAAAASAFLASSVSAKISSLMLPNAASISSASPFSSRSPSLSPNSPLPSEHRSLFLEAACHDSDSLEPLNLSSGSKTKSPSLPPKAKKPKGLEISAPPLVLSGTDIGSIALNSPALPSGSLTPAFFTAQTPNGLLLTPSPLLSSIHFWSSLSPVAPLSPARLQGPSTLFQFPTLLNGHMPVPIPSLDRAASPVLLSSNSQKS
In short: as §1

CTTCAA
binding signal [1]: 1.44 fold enrichment (6-mer frequency, TF over GST control)
binding signal [2]: 1.35 fold enrichment (6-mer frequency, TF over GST control)
binding signal [3]: 1.35 fold enrichment (6-mer frequency, TF over GST control)
binding signal [4]: 1.28 fold enrichment (6-mer frequency, TF over GST control)
binding signal [5]: 1.4 fold enrichment (6-mer frequency, TF over GST control)
binding signal [6]: 1.26 fold enrichment (6-mer frequency, TF over GST control)
binding signal [7]: 1.27 fold enrichment (6-mer frequency, TF over GST control)
binding signal [8]: 1.4 fold enrichment (6-mer frequency, TF over GST control)
binding signal [9]: 1.13 fold enrichment (6-mer frequency, TF over GST control)

AATCTT
binding signal [1]: 1.36 fold enrichment (6-mer frequency, TF over GST control)
binding signal [2]: 1.24 fold enrichment (6-mer frequency, TF over GST control)
binding signal [3]: 1.28 fold enrichment (6-mer frequency, TF over GST control)
binding signal [4]: 1.32 fold enrichment (6-mer frequency, TF over GST control)
binding signal [5]: 1.29 fold enrichment (6-mer frequency, TF over GST control)
binding signal [6]: 1.29 fold enrichment (6-mer frequency, TF over GST control)
binding signal [7]: 1.26 fold enrichment (6-mer frequency, TF over GST control)
binding signal [8]: 1.29 fold enrichment (6-mer frequency, TF over GST control)
binding signal [9]: 1.44 fold enrichment (6-mer frequency, TF over GST control)

TCTGCT
binding signal [1]: 1.26 fold enrichment (6-mer frequency, TF over GST control)
binding signal [2]: 1.3 fold enrichment (6-mer frequency, TF over GST control)
binding signal [3]: 1.33 fold enrichment (6-mer frequency, TF over GST control)
binding signal [4]: 1.22 fold enrichment (6-mer frequency, TF over GST control)
binding signal [5]: 1.45 fold enrichment (6-mer frequency, TF over GST control)
binding signal [6]: 1.55 fold enrichment (6-mer frequency, TF over GST control)
binding signal [7]: 1.27 fold enrichment (6-mer frequency, TF over GST control)
binding signal [8]: 1.22 fold enrichment (6-mer frequency, TF over GST control)
binding signal [9]: 1.2 fold enrichment (6-mer frequency, TF over GST control)

GACTCC
binding signal [1]: 1.35 fold enrichment (6-mer frequency, TF over GST control)
binding signal [2]: 1.23 fold enrichment (6-mer frequency, TF over GST control)
binding signal [3]: 1.29 fold enrichment (6-mer frequency, TF over GST control)
binding signal [4]: 1.3 fold enrichment (6-mer frequency, TF over GST control)
binding signal [5]: 1.35 fold enrichment (6-mer frequency, TF over GST control)
binding signal [6]: 1.37 fold enrichment (6-mer frequency, TF over GST control)
binding signal [7]: 1.35 fold enrichment (6-mer frequency, TF over GST control)
binding signal [8]: 1.38 fold enrichment (6-mer frequency, TF over GST control)
binding signal [9]: 1.25 fold enrichment (6-mer frequency, TF over GST control)

CAAATA
binding signal [1]: 1.04 fold enrichment (6-mer frequency, TF over GST control)
binding signal [2]: 1.13 fold enrichment (6-mer frequency, TF over GST control)
binding signal [3]: 1.18 fold enrichment (6-mer frequency, TF over GST control)
binding signal [4]: 1.19 fold enrichment (6-mer frequency, TF over GST control)
binding signal [5]: 1.17 fold enrichment (6-mer frequency, TF over GST control)
binding signal [6]: 1.14 fold enrichment (6-mer frequency, TF over GST control)
binding signal [7]: 1.14 fold enrichment (6-mer frequency, TF over GST control)
binding signal [8]: 1.19 fold enrichment (6-mer frequency, TF over GST control)
binding signal [9]: 1.11 fold enrichment (6-mer frequency, TF over GST control)

GCTAAT
binding signal [1]: 1.14 fold enrichment (6-mer frequency, TF over GST control)
binding signal [2]: 1.18 fold enrichment (6-mer frequency, TF over GST control)
binding signal [3]: 1.17 fold enrichment (6-mer frequency, TF over GST control)
binding signal [4]: 1.13 fold enrichment (6-mer frequency, TF over GST control)
binding signal [5]: 1.16 fold enrichment (6-mer frequency, TF over GST control)
binding signal [6]: 1.17 fold enrichment (6-mer frequency, TF over GST control)
binding signal [7]: 1.13 fold enrichment (6-mer frequency, TF over GST control)
binding signal [8]: 1.17 fold enrichment (6-mer frequency, TF over GST control)
binding signal [9]: 1.2 fold enrichment (6-mer frequency, TF over GST control)

TACGAA
binding signal [1]: 1.15 fold enrichment (6-mer frequency, TF over GST control)
binding signal [2]: 1.23 fold enrichment (6-mer frequency, TF over GST control)
binding signal [3]: 1.3 fold enrichment (6-mer frequency, TF over GST control)
binding signal [4]: 1.23 fold enrichment (6-mer frequency, TF over GST control)
binding signal [5]: 1.28 fold enrichment (6-mer frequency, TF over GST control)
binding signal [6]: 1.22 fold enrichment (6-mer frequency, TF over GST control)
binding signal [7]: 1.15 fold enrichment (6-mer frequency, TF over GST control)
binding signal [8]: 1.19 fold enrichment (6-mer frequency, TF over GST control)
binding signal [9]: 1.25 fold enrichment (6-mer frequency, TF over GST control)
